Reference: publication PMC3795721, “Screening for Protein-DNA Interactions by Automatable DNA-Protein Interaction ELISA”

Biological target: AT4G31550 (Arabidopsis thaliana, UniProt Q9SV15 228-325)
Experiment: DPI-ELISA; DPI-ELISA, streptavidin 384-well plate, 1-2 pmol biotinylated dsDNA per well, crude native E. coli extract, anti-His detection; buffer as in Brand et al. [46],; high values mean tight binding
Conditions: tags: C-terminal His (pET-DEST42); label: 5' biotin on forward strand; dsDNA, one strand shown

AT4G31550, sequence (Q9SV15 228-325): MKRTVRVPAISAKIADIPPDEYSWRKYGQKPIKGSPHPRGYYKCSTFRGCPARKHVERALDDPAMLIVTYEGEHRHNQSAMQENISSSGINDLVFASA

| Sequence | binding signal |
| --- | --- |
| AAAAAATAGGCGTTATGGCTAACACCAAAA | 0.685 ± 0.106 absorbance |
| AAAAAATGTCTTCTTACACCCTCTAGAAAA | 0.68 ± 0.0707 absorbance |
| AAAAAAGATGATTAGTAATTGCGGAAAAAA | 0.75 ± 0.0849 absorbance |
| AAAAAAACCGCGTCGCGGCCCGGGAAAA | 0.5 ± 0.113 absorbance |
| AAAAAAACCGATTACCATTTTTACTGAAAA | 0.695 ± 0.148 absorbance |
| AAAAAATCATTTTATTTTGCCTTTCTAAAA | 0.56 ± 0.127 absorbance |
| AAAAAATCTTCACCTCACTTCGGTTTAAAA | 0.67 ± 0.0566 absorbance |
| AAAAAACTCGTACATCTATCGCTACGAAAA | 0.54 ± 0.0849 absorbance |
| AAAAAATATCGGGCACGGTCTTGTCTAAAA | 0.585 ± 0.0495 absorbance |
| AAAAAAACTCTCCGGGTACAATTGCAAAAA | 0.605 ± 0.205 absorbance |
| AAAAAAGGACGTCTTCGGTATGAGTGAAAA | 0.815 ± 0.163 absorbance |
| AAAAAAGGTTGGTACGTCGAGTTCTTAAAA | 0.565 ± 0.163 absorbance |
| AAAAAATGCCCTTTTTATCTTTATGTAAAA | 0.65 ± 0.0707 absorbance |
| AAAAAATGACCAGGCCTCGAGCAAAAA | 0.665 ± 0.0636 absorbance |
| AAAAAAAGTTGTACTTATTATACTTTAAAA | 0.53 ± 0.113 absorbance |
| AAAAAAATTGTATCATACTTCAGTTGAAAA | 0.61 ± 0.0707 absorbance |
| AAAAAAATCTCACTCCTGGTCCCCATAAAA | 0.56 ± 0.099 absorbance |
| AAAAAACACTGCACTATTGGGAGTTCAAAA | 0.615 ± 0.177 absorbance |
| AAAAAAGTCGTCACGCACGTGAATACAAAA | 1.15 ± 0.0141 absorbance |

| Sequence | binding signal |
| --- | --- |
| AAAAAAGTCTAAGGACTTATAGCTGTAAAA | 1.65 ± 0.608 absorbance |
| AAAAAATGGTTTCAATTTTCCGTCCGAAAA | 0.405 ± 0.0778 absorbance |
| AAAAAAGGCTTCCACTTTGAGTTTGCAAAA | 0.57 ± 0.099 absorbance |
| AAAAAAAGGTTTGGGCTTCACGTTATAAAA | 0.725 ± 0.12 absorbance |
| AAAAAATGGTCGTCGTACTCGTGGTCAAAA | 2.96 ± 0.424 absorbance |
| AAAAAAAAGTGCCAACGTTCAAGAAAAA | 0.38 ± 0.099 absorbance |
| AAAAAAACAGCTCGGTGCCACTGTGGAAAA | 0.61 ± 0.0424 absorbance |
| AAAAAACACTCACACCTATACGGCTCAAAA | 0.665 ± 0.233 absorbance |
| AAAAAATTTGTACTTTAAGTTTACATAAAA | 0.56 ± 0.0849 absorbance |
| AAAAAAGCGCGAATTCTAGAACTATAAAAA | 0.57 ± 0.113 absorbance |
| AAAAAATATCCTATTCTAATTTATATAAAA | 0.55 ± 0.113 absorbance |
| AAAAAATTCCGCGTGTATGTGTACGTAAAA | 0.72 ± 0.212 absorbance |
| AAAAAACCACCCAGTCTGTTTCTACTAAAA | 0.54 ± 0.141 absorbance |
| AAAAAAATCGTTGTTATCGTATTTATAAAA | 0.565 ± 0.12 absorbance |
| AAAAAATTCCTGTCCGCTCTCGCTCCAAAA | 0.685 ± 0.148 absorbance |
| AAAAAACGCTTTCAGTTTTGATCTTAAAAA | 0.495 ± 0.0778 absorbance |
| AAAAAACGCTCCGTTTTTGCAATGCGAAAA | 0.61 ± 0.0707 absorbance |
| AAAAAACGGTCGCGATCGTTAATGATAAAA | 0.75 ± 0.17 absorbance |
| AAAAAATCAACCATTATGGTATTACTAAAA | 0.79 ± 0.212 absorbance |
